The values that follow come from ChEMBL document CHEMBL1157539, “Thousands of chemical starting points for antimalarial lead identification” (Nature, 2010).

The first assay relates to Plasmodium falciparum. The assay is described as follows: GSK_TCMDC: Inhibition of Plasmodium falciparum 3D7 in whole red blood cells, using parasite LDH activity as an index of growth. Test compounds present at 2uM. It is filed as functional.
`Cc1noc(-c2ccc3c(c2)CCN(CCC2CCC(NC(=O)c4cc5ccccc5[nH]4)CC2)CC3)n1.Cl` (stereo unspecified) registered an Inhibition of 99%.

Compound `c1ccc(Oc2ccc(Nc3ccnc(Nc4cccc(CNCCCN5CCOCC5)c4)n3)cc2)cc1` returned an Inhibition of 100%.

For `O=C(Nc1ccc(-c2ccccc2)c(OCCN2CCNCC2)c1)c1ccc(-c2ccc(Cl)cc2)cc1`, the Inhibition was 96%.

As to `FC(F)(F)c1cccc2c(NN=Cc3ccccc3)ccnc12`, the Inhibition is 100%.

A further assay relates to Plasmodium falciparum. The assay is described as follows: GSK_TCMDC: Inhibition of Plasmodium falciparum Dd2 in whole red blood cells, using parasite LDH activity as an index of growth. Test compounds present at 2uM. It is filed as functional.
`Cc1cc(C(=O)NCc2ccc(-c3c(C)noc3C)cc2)n(-c2ccccc2)n1` yielded an Inhibition of 90%.

In turn, `Cc1c(Cc2ccccc2Br)cnc2nc(N)nc(N)c12.Cl` came in with an Inhibition of 97%.

The compound `COC(=O)c1ccc(CC(C)NCC(O)c2ccc(C(O)CNC(C)Cc3ccc(C(=O)OC)cc3)cc2)cc1.O` (stereo unspecified) had an Inhibition of 13%.

As to `CC(C)C[C@H](NC(=O)c1cc(-c2ccc(F)cc2)no1)C(=O)O.CC(C)C[C@H](NC(=O)c1conc1-c1ccc(F)cc1)C(=O)O`, the Inhibition is 4%.

Compound `CC(C)C[C@H](NC(=O)c1ccc(OCCN2CCOCC2)cc1)C(=O)N[C@H](/C=N/NC(=O)OC(C)(C)C)CCc1ccccc1` returned an Inhibition of 87%.

The compound `Cc1ccc(Nc2nccc(N(C)c3ccc4c(c3)nc(NC(=O)Cc3ccc(Cl)c(Cl)c3)n4C)n2)cc1S(N)(=O)=O.O=C(O)C(F)(F)F` yielded an Inhibition of 60%.

The compound `CN1CCCc2ccc(NC(=O)C=Cc3ccc(-c4ccc(F)cc4F)o3)cc2C1.O=C(O)C(F)(F)F` gave an Inhibition of 20%.

As to `COc1ccc(CN2C(=S)N(Cc3ccccc3)C(=O)C2CC(=O)Nc2ccccc2)cc1OC` (stereo unspecified), the Inhibition came out at 73%.

In turn, `O=c1cc(NCCCCNCc2cccc(C(F)(F)F)c2)[nH]c2ccccc12` gave an Inhibition of 34%.

As for `O=C(O)C(F)(F)F.O=C(c1cccs1)N(Cc1cccc(-c2ccc(CNCCc3ccccc3)cc2)c1)C1CCN(Cc2ccccc2)CC1`, the Inhibition worked out at 76%.

`CC1CN(c2cc(=O)n(Cc3cccc(NC(=O)Nc4ccc(-c5ccccc5)cc4)c3)cn2)CC(C)N1.O=C(O)C(F)(F)F` (stereo unspecified) had an Inhibition of 63%.

Compound `O=C(O)C(F)(F)F.Oc1ccc(CCNc2nc(NCCCOc3ccccc3-c3cccnc3)nc(N3CCNCC3)n2)cc1` came in with an Inhibition of 1%.

Take `CC(Sc1nnc(-c2cccs2)[nH]1)C(=O)c1c[nH]c2ccccc12` (stereo unspecified): the Inhibition turned out to be 58%.

For the compound `O=C(/C=C/c1ccc(Cl)c(Cl)c1)NCCCCCCN1CCN(C(=O)Nc2cc(F)cc(F)c2)CC1`, the Inhibition was determined as 0%.

In turn, `COc1ccc(-c2nc(NC(=O)Cc3cccc(OC)c3)sc2C)cc1` came in with an Inhibition of 77%.

Consider `Cn1cnc2c(Nc3ccncc3)nc(-c3ccc4c(c3)OCO4)nc21.O=C(O)C(F)(F)F`, for which the Inhibition turned out to be 2%.

The compound `O=C(c1cc(-c2ccco2)n[nH]1)N1CCN(S(=O)(=O)c2ccc(Br)cc2)CC1` returned an Inhibition of 90%.

For `O=C(N[C@@H](Cc1ccccc1)CN1CCC(Oc2ccc(F)cc2)CC1)c1ccc(OCCCN2CCCCC2)cc1.O=C(O)C(F)(F)F`, the Inhibition was 92%.

`COc1cccc2c(NN=Cc3ccccc3F)ccnc12` displayed an Inhibition of 37%.

In the case of `Cc1ccc(C(=O)Nc2ccc(-c3nc4ccccc4[nH]3)cc2)cc1S(=O)(=O)N1CCOCC1`, the Inhibition was 16%.

Take `Cc1cc(NCCC(=O)Nc2ccccc2)nc(NCCc2ccccc2)n1.O=C(O)C(F)(F)F`: the Inhibition is 8%.

Compound `COc1cc(Cc2cnc(N)nc2N)ccc1OCc1cccc(Oc2ccccc2)c1` registered an Inhibition of 21%.

`O=C(Nc1ccc(N2CCN(c3ncccc3C(F)(F)F)CC2)nc1)c1cccs1` came in with an Inhibition of 40%.

As to `CCn1c(-c2ccccc2)cc2nnc3ccccc3c21`, the Inhibition was determined as 87%.

`COc1cc(OCCCN(C)Cc2ccc(OC)c(OC)c2)ccc1NC(=O)c1cccc2c(O)c3cccc(F)c3nc12` returned an Inhibition of 62%.

In the case of `Fc1cccc(COc2ccc(Nc3ncnc4sc(C#CCNC5CCC5)cc34)cc2Cl)c1`, the Inhibition was 73%.

On to `Brc1ccc(Nc2ccnc3cc(-c4nccs4)ccc23)cc1Oc1ccnc2cc(-c3nccs3)ccc12`, for which the Inhibition came to 83%.

For the compound `Cc1[nH]c(C)c(-c2ccc(OCc3cc(F)cc(F)c3)nc2)c(=O)c1Br`, the Inhibition is reported as 97%.

`CC(C)CCCC(C)(C)NC[C@@H](O)[C@H](Cc1ccccc1)NC(=O)c1cc(NC(C)C)cc(N2CCCCS2(=O)=O)c1F.O=CO` gave an Inhibition of 99%.

`COc1ccc2c(-c3ccccc3)noc2c1` yielded an Inhibition of 34%.

`CN1CCN(CC(=O)Nc2cccc(-c3ccc(-c4nc5cc(F)ccc5[nH]4)cc3)c2)CC1` showed an Inhibition of 98%.

Compound `COc1ccc2nccc([C@@H](O)CN3CCC(NCc4ccc5c(c4)NC(=O)CS5)CC3)c2n1.O=C(O)C(=O)O` gave an Inhibition of 34%.
